According to paper PMC7862700, “An all-to-all approach to the identification of sequence-specific readers for epigenetic DNA modifications on cytosine”:

Columns and labels:
Experiment in all cases: DAPPL (digital affinity profiling via proximity ligation, sequencing); 10 mM Tris-HCl pH 7.5, 50 mM NaCl, 1 mM DTT, 4% glycerol, room temperature, 30 min; GST-TFs on glutathione beads, 16-mer random dsDNA library, 0.1% formaldehyde crosslink after washing; high values mean tight binding
Details in all cases: protein: recombinant; tags: N-terminal GST; dsDNA, one strand shown
FLI1 = target: T1, FLI1 (Homo sapiens, UniProt Q01543 1-452)
T1 sequence: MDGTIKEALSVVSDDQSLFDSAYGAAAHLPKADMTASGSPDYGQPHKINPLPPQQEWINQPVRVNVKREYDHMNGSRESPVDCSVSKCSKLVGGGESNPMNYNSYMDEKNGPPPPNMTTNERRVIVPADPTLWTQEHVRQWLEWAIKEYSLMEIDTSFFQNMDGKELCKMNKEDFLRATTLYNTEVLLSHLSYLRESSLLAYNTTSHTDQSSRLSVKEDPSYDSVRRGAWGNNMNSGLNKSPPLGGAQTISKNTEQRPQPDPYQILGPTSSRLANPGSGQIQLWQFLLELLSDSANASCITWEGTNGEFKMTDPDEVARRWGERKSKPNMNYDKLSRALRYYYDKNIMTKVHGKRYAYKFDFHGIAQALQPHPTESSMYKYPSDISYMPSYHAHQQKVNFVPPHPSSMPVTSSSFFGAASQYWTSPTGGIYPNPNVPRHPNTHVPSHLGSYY
How it was run: (§1)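 In yeast, human transcription factors were expressed with a GST fusion, then pulled down on glutathione beads and given DNA barcodes. Pooled with a tag-only sample, they were exposed to 200 nmole of a 16-mer random double-stranded DNA library (Tris/NaCl/DTT/glycerol buffer, room temperature, 30 min), washed, crosslinked with 0.1% formaldehyde, proximity-ligated using BsaI/T4 ligase for 1 h at 37 °C, PCR-amplified and read on an Illumina NextSeq500. Each hexamer's frequency of reads for a factor, divided by the matching frequency for the tag-only sample, gives the binding signal.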

GABPA = target: T2, GABPA (Homo sapiens, UniProt Q06546 1-454)
T2 sequence: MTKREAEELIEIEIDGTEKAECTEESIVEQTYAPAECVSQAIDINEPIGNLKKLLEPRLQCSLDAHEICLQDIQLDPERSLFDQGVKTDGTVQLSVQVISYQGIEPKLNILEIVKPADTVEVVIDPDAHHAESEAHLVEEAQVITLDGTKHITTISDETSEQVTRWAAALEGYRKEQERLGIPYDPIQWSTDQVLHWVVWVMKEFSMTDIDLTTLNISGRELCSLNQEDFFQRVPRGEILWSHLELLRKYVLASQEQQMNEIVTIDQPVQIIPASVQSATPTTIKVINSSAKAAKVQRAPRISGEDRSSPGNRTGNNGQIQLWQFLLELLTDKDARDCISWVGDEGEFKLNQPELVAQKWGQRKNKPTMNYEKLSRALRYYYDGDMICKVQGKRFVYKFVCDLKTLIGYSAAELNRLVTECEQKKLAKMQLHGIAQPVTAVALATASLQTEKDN
How it was run: as §1

SPI1 = SPI1 (Homo sapiens, UniProt P17947 1-270)
How it was run: as §1

SPIB = SPIB (Homo sapiens, UniProt Q01892 1-262)
Chain of SPIB (Q01892 whole entry): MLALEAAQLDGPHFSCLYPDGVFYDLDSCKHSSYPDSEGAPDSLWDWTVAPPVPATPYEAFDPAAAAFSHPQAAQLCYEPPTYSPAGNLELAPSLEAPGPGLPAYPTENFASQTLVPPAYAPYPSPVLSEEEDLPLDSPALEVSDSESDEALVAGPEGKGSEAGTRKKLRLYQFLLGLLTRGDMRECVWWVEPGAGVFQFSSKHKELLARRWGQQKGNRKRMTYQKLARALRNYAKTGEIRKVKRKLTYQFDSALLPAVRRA
How it was run: as §1

FEV = target: T3, FEV (Homo sapiens, UniProt Q99581 1-238)
T3 sequence: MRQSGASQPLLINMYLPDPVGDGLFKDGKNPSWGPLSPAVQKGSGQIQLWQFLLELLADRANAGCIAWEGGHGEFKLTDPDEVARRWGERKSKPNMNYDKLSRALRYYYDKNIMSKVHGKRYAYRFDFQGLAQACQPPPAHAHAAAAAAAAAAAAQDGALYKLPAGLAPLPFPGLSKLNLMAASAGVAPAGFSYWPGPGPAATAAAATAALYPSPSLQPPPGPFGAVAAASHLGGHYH
How it was run: as §1

SPIC = target: T4, SPIC (Homo sapiens, UniProt Q8N5J4 1-248)
T4 sequence: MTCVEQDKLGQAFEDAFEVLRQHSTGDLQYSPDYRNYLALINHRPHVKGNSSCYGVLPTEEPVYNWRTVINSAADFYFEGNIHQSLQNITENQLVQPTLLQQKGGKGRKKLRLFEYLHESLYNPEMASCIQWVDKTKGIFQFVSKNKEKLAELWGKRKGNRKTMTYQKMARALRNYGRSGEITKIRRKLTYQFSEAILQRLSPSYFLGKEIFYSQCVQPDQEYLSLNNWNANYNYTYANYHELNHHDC
How it was run: as §1

ELK4 = target: T5, ELK4 (Homo sapiens, UniProt P28324-2 1-405)
T5 sequence: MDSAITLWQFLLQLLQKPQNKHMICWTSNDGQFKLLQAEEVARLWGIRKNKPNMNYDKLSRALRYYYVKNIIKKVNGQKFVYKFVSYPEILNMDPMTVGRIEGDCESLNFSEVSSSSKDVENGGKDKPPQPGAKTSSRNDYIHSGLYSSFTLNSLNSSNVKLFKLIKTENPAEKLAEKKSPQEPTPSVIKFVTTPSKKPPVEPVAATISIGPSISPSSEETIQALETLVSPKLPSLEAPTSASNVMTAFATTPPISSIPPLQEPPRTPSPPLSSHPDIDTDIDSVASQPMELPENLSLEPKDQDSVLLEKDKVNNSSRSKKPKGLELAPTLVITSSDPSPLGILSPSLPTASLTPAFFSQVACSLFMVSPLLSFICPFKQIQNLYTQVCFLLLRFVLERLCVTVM
How it was run: as §1

ETV2 = target: T6, ETV2 (Homo sapiens, UniProt O00321 1-342)
T6 sequence: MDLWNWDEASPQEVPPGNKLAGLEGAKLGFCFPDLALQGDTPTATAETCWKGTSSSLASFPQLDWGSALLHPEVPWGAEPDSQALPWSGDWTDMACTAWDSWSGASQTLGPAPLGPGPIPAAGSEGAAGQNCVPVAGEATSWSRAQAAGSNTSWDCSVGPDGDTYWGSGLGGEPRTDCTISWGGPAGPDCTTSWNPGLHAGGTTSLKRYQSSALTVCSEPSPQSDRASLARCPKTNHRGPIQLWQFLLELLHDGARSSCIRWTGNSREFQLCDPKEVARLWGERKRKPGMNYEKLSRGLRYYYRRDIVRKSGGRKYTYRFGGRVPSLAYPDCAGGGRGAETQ
How it was run: as §1

ELF3 = target: T7, ELF3 (Homo sapiens, UniProt P78545 1-371)
T7 sequence: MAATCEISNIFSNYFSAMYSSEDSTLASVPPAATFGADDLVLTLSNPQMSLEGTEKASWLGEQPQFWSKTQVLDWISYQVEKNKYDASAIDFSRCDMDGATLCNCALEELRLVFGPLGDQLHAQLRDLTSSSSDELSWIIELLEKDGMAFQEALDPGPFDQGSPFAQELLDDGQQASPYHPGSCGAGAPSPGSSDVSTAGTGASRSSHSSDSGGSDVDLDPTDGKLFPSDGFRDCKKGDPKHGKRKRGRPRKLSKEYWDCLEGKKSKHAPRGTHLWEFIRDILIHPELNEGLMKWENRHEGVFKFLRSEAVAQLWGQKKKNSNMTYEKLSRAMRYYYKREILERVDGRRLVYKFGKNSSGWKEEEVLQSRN
How it was run: as §1

ETV1 = ETV1 (Homo sapiens, UniProt P50549 1-477)
Chain of ETV1 (P50549 whole entry): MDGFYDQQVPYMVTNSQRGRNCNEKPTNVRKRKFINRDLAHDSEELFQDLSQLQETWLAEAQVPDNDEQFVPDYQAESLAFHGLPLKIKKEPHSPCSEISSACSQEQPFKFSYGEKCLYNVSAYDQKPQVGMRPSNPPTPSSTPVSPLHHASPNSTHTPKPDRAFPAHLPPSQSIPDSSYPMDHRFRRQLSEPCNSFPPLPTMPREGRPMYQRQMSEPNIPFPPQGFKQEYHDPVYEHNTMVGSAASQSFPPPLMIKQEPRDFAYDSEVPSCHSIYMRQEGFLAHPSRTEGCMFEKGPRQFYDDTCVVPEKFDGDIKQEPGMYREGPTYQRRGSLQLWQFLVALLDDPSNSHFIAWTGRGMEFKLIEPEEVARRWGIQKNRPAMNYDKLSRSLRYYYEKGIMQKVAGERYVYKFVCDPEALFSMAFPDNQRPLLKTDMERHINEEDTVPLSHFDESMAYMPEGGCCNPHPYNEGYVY
How it was run: as §1

ERF = target: T8, ERF (Homo sapiens, UniProt P50548 1-548)
T8 sequence: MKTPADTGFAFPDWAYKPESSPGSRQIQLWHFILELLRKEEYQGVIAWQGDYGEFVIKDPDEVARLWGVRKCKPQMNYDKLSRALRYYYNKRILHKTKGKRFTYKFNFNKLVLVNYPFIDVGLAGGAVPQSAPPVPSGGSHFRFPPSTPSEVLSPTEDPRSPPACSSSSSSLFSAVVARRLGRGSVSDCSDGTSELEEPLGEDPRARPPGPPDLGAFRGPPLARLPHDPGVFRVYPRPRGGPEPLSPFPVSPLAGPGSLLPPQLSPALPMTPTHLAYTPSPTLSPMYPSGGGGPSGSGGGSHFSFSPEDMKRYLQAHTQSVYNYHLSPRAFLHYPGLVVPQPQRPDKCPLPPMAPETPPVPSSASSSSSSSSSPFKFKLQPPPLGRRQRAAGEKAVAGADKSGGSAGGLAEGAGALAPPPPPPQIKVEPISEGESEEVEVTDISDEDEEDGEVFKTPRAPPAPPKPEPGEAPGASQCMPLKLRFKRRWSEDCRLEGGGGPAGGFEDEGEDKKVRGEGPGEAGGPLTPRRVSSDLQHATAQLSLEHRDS
How it was run: as §1

ETV3L = target: T9, ETV3L (Homo sapiens, UniProt Q6ZN32 1-361)
T9 sequence: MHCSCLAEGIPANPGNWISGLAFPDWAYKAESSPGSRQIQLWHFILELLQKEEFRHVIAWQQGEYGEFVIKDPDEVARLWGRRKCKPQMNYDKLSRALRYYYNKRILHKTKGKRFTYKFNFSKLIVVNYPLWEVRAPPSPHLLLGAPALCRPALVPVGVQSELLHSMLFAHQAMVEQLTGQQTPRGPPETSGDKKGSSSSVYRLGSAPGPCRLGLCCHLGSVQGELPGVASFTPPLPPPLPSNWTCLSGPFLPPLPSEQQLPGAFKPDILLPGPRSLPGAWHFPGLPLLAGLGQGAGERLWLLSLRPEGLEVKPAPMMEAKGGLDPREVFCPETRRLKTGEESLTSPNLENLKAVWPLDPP
How it was run: as §1

ETS2 = target: T10, ETS2 (Homo sapiens, UniProt P15036 1-469)
T10 sequence: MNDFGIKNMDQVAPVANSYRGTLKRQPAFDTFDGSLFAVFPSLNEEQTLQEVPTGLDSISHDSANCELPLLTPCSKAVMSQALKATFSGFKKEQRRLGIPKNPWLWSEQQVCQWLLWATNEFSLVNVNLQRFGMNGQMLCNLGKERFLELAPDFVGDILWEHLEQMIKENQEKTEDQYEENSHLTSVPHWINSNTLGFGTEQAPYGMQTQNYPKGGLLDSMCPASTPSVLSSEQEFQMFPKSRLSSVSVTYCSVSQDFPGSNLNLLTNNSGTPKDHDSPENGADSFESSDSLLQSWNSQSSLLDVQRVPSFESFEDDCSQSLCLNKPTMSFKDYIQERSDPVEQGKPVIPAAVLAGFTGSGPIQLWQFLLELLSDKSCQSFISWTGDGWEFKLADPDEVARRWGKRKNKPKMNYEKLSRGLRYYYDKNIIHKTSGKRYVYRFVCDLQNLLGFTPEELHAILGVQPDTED
How it was run: as §1

SPDEF = target: T11, SPDEF (Homo sapiens, UniProt O95238 1-335)
T11 sequence: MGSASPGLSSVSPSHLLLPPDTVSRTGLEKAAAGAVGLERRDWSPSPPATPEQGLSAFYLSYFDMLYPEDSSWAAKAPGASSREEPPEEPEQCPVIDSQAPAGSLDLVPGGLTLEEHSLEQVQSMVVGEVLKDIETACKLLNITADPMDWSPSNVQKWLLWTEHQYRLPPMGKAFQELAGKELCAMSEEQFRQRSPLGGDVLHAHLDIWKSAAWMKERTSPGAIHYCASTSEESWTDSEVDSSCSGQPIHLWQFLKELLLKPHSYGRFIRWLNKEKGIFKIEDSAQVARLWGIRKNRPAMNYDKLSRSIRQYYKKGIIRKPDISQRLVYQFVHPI
How it was run: as §1

ETV7 = target: T12, ETV7 (Homo sapiens, UniProt Q9Y603 1-341)
T12 sequence: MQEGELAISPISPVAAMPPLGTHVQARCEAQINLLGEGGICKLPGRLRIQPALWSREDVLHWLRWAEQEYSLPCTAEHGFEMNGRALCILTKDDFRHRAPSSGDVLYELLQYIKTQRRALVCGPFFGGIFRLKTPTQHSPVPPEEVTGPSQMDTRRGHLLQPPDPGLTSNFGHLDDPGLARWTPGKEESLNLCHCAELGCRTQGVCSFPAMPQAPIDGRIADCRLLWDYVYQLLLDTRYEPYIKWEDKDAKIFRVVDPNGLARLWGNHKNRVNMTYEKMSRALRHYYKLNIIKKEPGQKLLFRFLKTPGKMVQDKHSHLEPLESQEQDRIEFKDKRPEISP
How it was run: as §1

ELF5 = target: T13, ELF5 (Homo sapiens, UniProt Q9UKW6-2 1-255)
T13 sequence: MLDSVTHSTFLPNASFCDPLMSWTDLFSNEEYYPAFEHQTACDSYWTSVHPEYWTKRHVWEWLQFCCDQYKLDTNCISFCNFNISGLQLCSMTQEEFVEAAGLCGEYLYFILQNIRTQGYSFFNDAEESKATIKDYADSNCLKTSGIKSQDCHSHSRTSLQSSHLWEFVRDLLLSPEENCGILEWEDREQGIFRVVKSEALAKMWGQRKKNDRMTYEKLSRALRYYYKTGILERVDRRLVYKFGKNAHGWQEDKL
How it was run: as §1

With ATGCGT the binding signal (FLI1) was 1.06 fold enrichment (6-mer frequency, TF over GST control), the binding signal (GABPA) was 1.07 fold enrichment (6-mer frequency, TF over GST control) and the binding signal (SPI1) was 1.03 fold enrichment (6-mer frequency, TF over GST control). For the same sequence, the binding signal (SPIB) was 1.03 fold enrichment (6-mer frequency, TF over GST control), the binding signal (FEV) was 1.01 fold enrichment (6-mer frequency, TF over GST control) and the binding signal (SPIC) was 1.07 fold enrichment (6-mer frequency, TF over GST control). The binding signal (ELK4) was 1.15 fold enrichment (6-mer frequency, TF over GST control), the binding signal (ETV2) was 1.18 fold enrichment (6-mer frequency, TF over GST control) and the binding signal (ELF3) was 1.07 fold enrichment (6-mer frequency, TF over GST control). The binding signal (ETV1) was 1.02 fold enrichment (6-mer frequency, TF over GST control), the binding signal (ERF) was 1.01 fold enrichment (6-mer frequency, TF over GST control) and the binding signal (ETV3L) was 1.1 fold enrichment (6-mer frequency, TF over GST control). For the same sequence, the binding signal (ETS2) was 1.02 fold enrichment (6-mer frequency, TF over GST control), the binding signal (SPDEF) was 1.07 fold enrichment (6-mer frequency, TF over GST control) and the binding signal (ETV7) was 1.16 fold enrichment (6-mer frequency, TF over GST control). For the same sequence, the binding signal (ELF5) was 1.03 fold enrichment (6-mer frequency, TF over GST control).
